From PubChem BioAssay (NCI)
This is part of a sample that, as a whole, favours compounds with a hit. Of some 83,000 tested, about 20% had one in any assay.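 For each line, cells grew in 96-well plates with the test compound present at a single concentration for 48 hours.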 Calls of active or inactive are those of the source. Rule for the calls: active = growth percent below 10; inactive = the rest.

tested on: SF-295 CNS; experiment: NCI-60 one-dose screen, 48 h (100 = growth as untreated, 0 = no growth, -100 = all killed); details: 10 µM unless noted

Compound	growth
S=C(Sc1ccc(Cl)cc1)Sc1ccc(Cl)cc1	66% (inactive)
O=C(O)c1ccc([N+](=O)[O-])cc1S(=O)(=O)O	102% (inactive)
O=C(O)CC1=CCCCC1	95.2% (inactive)
O=C1C=C[C@H](O)[C@@]2(CO)O[C@@H]12	109% (inactive)
NC(=O)NCCO	95.6% (inactive)
O=C(O)C1CCCN1C(=O)OCc1ccccc1 (stereo not drawn)	107% (inactive)
C=CC(C)(C)n1cc(C2=C(O)C(=O)C(c3cn(C(C)(C)C=C)c4ccccc34)=C(O)C2=O)c2ccccc21	83.5% (inactive)
COC(=O)c1cccc([N+](=O)[O-])c1	105% (inactive)
CCOC(=O)C(=O)CC(=O)c1ccccc1	104% (inactive)
CC1CC2C3CCC4=CC(=O)CCC4(C)C3CCC2(C)C1(O)C(=O)CO (stereo not drawn)	124% (inactive)
CC(CC(CCC(=O)O)(c1ccccc1)c1ccccc1)N(C)C (stereo not drawn)	93% (inactive)
Cc1ccc(S(=O)(=O)Oc2ccc3sc4c(CO)ccc(NCCN(C)C)c4c(=O)c3c2)cc1	-78.7% [100 µM] (active)
O=C(OCC1CCCO1)c1ccc([N+](=O)[O-])cc1 (stereo not drawn)	102% (inactive)
Nc1c(Br)cc(O)c2c1C(=O)c1ccccc1C2=O	114% (inactive)
COc1ccc(Br)c2c1C(=O)CC2	111% (inactive)
CC(=O)N(C(C)=O)c1ccc(C)cc1	93.5% (inactive)
CC1(C)C2CCC1(C)C1(C2)OCCS1 (stereo not drawn)	92.2% (inactive)

Compound	growth
O=c1n(CC2CO2)c(=O)n(CC2CO2)n1CC1CO1 (stereo not drawn)	-10.3% (active)
S=C=Nc1ccc2ccccc2c1	108% (inactive)
O=C(O)c1c[nH]c2ccccc2c1=O	104% (inactive)
Cc1[nH]n(-c2ccccc2)c(=O)c1C=NC(=S)C(N)=S	98.4% (inactive)
CC(=O)N(C)N=Nc1ccc(C)cc1	101% (inactive)
COc1ccc2c(Cl)cc(NC(=O)Nc3c(C)cccc3C)nc2c1	0.445% (active)
O=C(c1ccc(Cl)cc1)N1CCCCC1	99.2% (inactive)
CC(=O)NC(O)C(Cl)Cl (stereo not drawn)	93.6% (inactive)
CCC(/C=C\C(C)=O)CC	104% (inactive)
CCOC(=O)C(COS(C)(=O)=O)(COS(C)(=O)=O)C(=O)OCC	111% (inactive)
CC(=O)NNC(=S)N/C=C/c1c(C)ccc([N+](=O)[O-])c1[N+](=O)[O-]	103% (inactive)
CC(=O)N(CCCCCCN(C(C)=O)C(C)=O)C(C)=O	110% [100 µM] (inactive)
NNc1ncccn1	108% (inactive)
CC12CCC3c4ccc(O)cc4CCC3C1CCC2=O (stereo not drawn)	112% (inactive)
Nc1cc2ccccc2c(O)c1O	85% (inactive)
CC(C)Sc1ncnc2nc[nH]c12	107% (inactive)
